Screens (PubChem BioAssay)
D2 PAM-1 = positively modulates the human D2 dopamine receptor allosterically; HEK293 T-REx D2, calcium flux, EC20 dopamine potentiation; potentiation, % at 10 µM; 340,000 tested, 0.34% active;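 active = potentiation over 3 SD above the plate norm, cut at about 30% in these data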; also: 0% is about no effect
Target sequence (P14416 whole entry, looked up): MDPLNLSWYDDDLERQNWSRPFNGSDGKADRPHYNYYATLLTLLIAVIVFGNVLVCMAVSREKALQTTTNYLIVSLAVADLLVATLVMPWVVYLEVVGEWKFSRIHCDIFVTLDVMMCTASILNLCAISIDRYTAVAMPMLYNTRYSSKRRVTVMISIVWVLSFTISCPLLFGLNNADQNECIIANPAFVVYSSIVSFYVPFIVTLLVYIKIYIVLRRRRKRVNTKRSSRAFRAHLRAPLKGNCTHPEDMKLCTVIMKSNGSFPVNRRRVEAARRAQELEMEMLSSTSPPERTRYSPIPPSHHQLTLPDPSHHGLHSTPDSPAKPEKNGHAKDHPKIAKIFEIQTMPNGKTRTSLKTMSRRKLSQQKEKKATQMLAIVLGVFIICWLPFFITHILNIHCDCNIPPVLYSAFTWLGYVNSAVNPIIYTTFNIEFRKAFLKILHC
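Potentiation of an EC20 dopamine calcium response is measured in a force-coupled, tetracycline-inducible Hek293 Trex D2 line. Compound-only kinetic reads over 180 s flag agonists before dopamine addition.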
D2 ag-1 = activates the human D2 dopamine receptor. activation, % (test concentration not listed). 360,000 tested, 0.084% active. P14416. DiscoveRx PathHunter D2 beta-arrestin, luminescence, 90 min; 100% = 57 uM dopamine signal. AID 624465; in the data active = activation above about 40%; inconclusive = between about 15% and that limit
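Agonist mode: compounds alone added to overnight-plated D2 PathHunter cells for 90 min at 37 C, with 57 uM final dopamine (EC100) defining full response. Beta-arrestin recruitment detected by chemiluminescent reagent, read after 1 h at ambient temperature.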
D2 antagonist = antagonizes the human D2 dopamine receptor; HEK293 TREx D2 cells, calcium flux, dopamine EC80; inhibition, % at 10 µM; 340,000 tested, 2% active; AID 485344; in the data active = inhibition above about 30%; inactive = below that, where a call was filed; also: 0% is about no effect
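Tetracycline-induced HEK293 TREx cells expressing D2 receptor forced-coupled to calcium signalling, loaded with no-wash calcium dye. Compounds added and calcium flux read 180 s, then dopamine added at EC80 and read a further 180 s.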
D2 PAM-2 = positive allosteric modulators of human D2 dopamine receptor; P14416; DiscoveRx D2 beta-arrestin cells, luminescence, 90 min; 100% = 57 uM dopamine signal; potentiation, % (concentration not given with the values); 360,000 tested, 0.23% active; AID 624464; in the data active = potentiation above about 50%; inconclusive = mostly about 30% to 49%
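PathHunter beta-arrestin assay in DiscoveRx D2 cells. Compounds were added with an EC20 of dopamine (50 nM final) for 90 min at 37 deg C. Luminescence was read 1 h after detection reagent, with 57 uM dopamine as the EC100 control.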
D2 ag-2 = agonists of human D2 dopamine receptor. activation, % at 2 µM. HEK293 T-REx D2 cells, calcium flux agonist mode. 340,000 tested, 0.53% active;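 active = activation over 3 SD above normal in the single-dose calcium agonist read, cut at about 30% in these data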; also: 0% is about no effect
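Tetracycline-induced HEK293 T-REx cells with force-coupled D2 receptor, plated overnight at 30 C, loaded with no-wash calcium dye. After a 10 s baseline, compound was pin-added and calcium flux read kinetically for 180 s; calcium rises flagged agonists.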
Numbers without * were called inactive. A selection: hits, their analogues and other compounds. The true share with any hit is near 2.4%.

How did CCOC(=O)C1(Cc2ccccc2C)CCCN(C(=O)c2cc(C3CC3)[nH]n2)C1 (stereo not drawn) do in these assays?
D2 PAM-1: -6.7; D2 ag-1: 0.7; D2 antagonist: 31.7*; D2 PAM-2: 1.5; D2 ag-2: 0.5

What do the screens show for `COCCN(CC(=O)Nc1cccc(C)c1C)C(=O)C1(c2ccc(Cl)cc2)CCC1`?
D2 ag-1: -3.3; D2 PAM-2: -6.8

What do the screens show for `CC(C)CC(=O)n1sc(NC(=O)c2ccccc2)nc1=O`?
D2 PAM-1: -3.5; D2 ag-1: -3.0; D2 antagonist: -1.7; D2 PAM-2: -21.1; D2 ag-2: -0.5

Results for CN1CCCN(C(c2ccccc2)c2ccc(Cl)cc2)CC1 (stereo not drawn) ?
D2 PAM-1: -30.2; D2 ag-1: -2.0; D2 antagonist: 81.7*; D2 PAM-2: -35.9; D2 ag-2: 2.2

How did Cc1cc(-n2c(C)cc(C(=O)COc3ccccc3[N+](=O)[O-])c2C)no1 do in these assays?
D2 ag-1: 0.3; D2 PAM-2: -12.9

What do the screens show for `COc1ccc(S(=O)(=O)N2CCN(CC(O)CN3CCOCC3)CC2)cc1` (stereo not drawn)?
D2 PAM-1: 19.8; D2 ag-1: -3.8; D2 antagonist: -9.8; D2 PAM-2: -3.4; D2 ag-2: 0.0

How did CC(=O)c1cccc(OCC(O)CNCCc2ccc(Cl)cc2)c1 (stereo not drawn) do in these assays?
D2 PAM-1: 5.0; D2 ag-1: 3.4; D2 antagonist: -12.9; D2 PAM-2: -32.3; D2 ag-2: 0.9

What do the screens show for `CCOc1ccc(CCNS(=O)(=O)c2cc(Br)cc3c2N(C(C)=O)CC3)cc1OCC`?
D2 PAM-1: -1.8; D2 ag-2: -0.1

What do the screens show for `CN1CCN(C(=O)CSc2nc(-c3ccco3)cc(C(F)(F)F)n2)CC1`?
D2 PAM-1: -6.3; D2 ag-1: 0.6; D2 antagonist: -14.7; D2 PAM-2: -14.6; D2 ag-2: -0.6

Results for CCOc1ccc(C(=O)Nc2cc(-c3nc4ccccc4o3)ccc2C)cc1Cl ?
D2 PAM-1: 1.4

Results for CN(Cc1ccccc1)C(=O)CN1CCN(C(c2ccccc2)c2ccccc2)CC1 ?
D2 PAM-1: -28.0; D2 ag-1: -8.2; D2 antagonist: 50.6*; D2 PAM-2: -34.9; D2 ag-2: -2.0

Results for c1csc(C2=Nn3c(nnc3-c3ccncc3)SC2)c1 ?
D2 PAM-1: 31.6*; D2 ag-1: -1.7; D2 antagonist: 20.5; D2 PAM-2: 19.6; D2 ag-2: 0.8

Results for O=C(Cn1cnc2c(nnn2-c2ccccc2)c1=O)NCc1ccco1 ?
D2 PAM-1: -9.7; D2 ag-1: -5.1; D2 antagonist: 39.9*; D2 PAM-2: -2.0; D2 ag-2: 0.0

How did COc1ccc(-c2[nH]ncc2C(=O)NCc2ccccc2OC)cc1 do in these assays?
D2 PAM-1: -0.2; D2 ag-2: -0.6

Results for COc1ccc(-c2nnc(SCCC(=O)O)n2C)cc1OC ?
D2 PAM-1: 9.1; D2 ag-1: 0.7; D2 antagonist: 34.4*; D2 PAM-2: -9.0; D2 ag-2: 0.0

Results for Cc1ccc(/C=C2\SC(=S)N(/N=C/c3cc([N+](=O)[O-])ccc3O)C2=O)o1 ?
D2 PAM-1: 1.4; D2 ag-1: 0.4; D2 antagonist: 31.6*; D2 PAM-2: -7.0; D2 ag-2: 0.2

What do the screens show for `COc1cc(/C=C2\SC(=S)N(Nc3ncc(C(F)(F)F)cc3Cl)C2=O)ccc1O`?
D2 PAM-1: -11.0; D2 ag-1: -14.2; D2 antagonist: -0.8; D2 PAM-2: -36.0; D2 ag-2: 20.8

Results for COc1ccc(OC)c(NC(=O)C(C)N2c3cccc4cccc(c34)S2(=O)=O)c1 (stereo not drawn) ?
D2 PAM-1: 11.8; D2 ag-1: 0.6; D2 antagonist: 33.6*; D2 PAM-2: 6.0; D2 ag-2: 0.0

How did COCCNc1cc(N2CCN(C3CCCCC3)CC2)c2noc3c2c1C(=O)c1ccccc1-3 do in these assays?
D2 PAM-1: 1.1; D2 ag-2: 1.0

What do the screens show for `COc1ccccc1N1CCN(CCc2n[nH]c(=S)n2-c2ccccc2)CC1`?
D2 PAM-1: -22.2; D2 ag-1: 1.9; D2 antagonist: 51.6*; D2 PAM-2: -21.4; D2 ag-2: 0.3

How did Cc1noc(C)c1C(=O)OCC(=O)NC1CCCCC1C (stereo not drawn) do in these assays?
D2 PAM-1: 37.1*; D2 ag-1: -4.6; D2 antagonist: -10.1; D2 PAM-2: -46.4; D2 ag-2: 1.0

What do the screens show for `COc1ccc(-n2nc(C(=O)N(C)C)nc2-c2ccccc2)cc1`?
D2 PAM-1: 9.3; D2 ag-1: 9.0; D2 antagonist: 31.2*; D2 PAM-2: 0.3; D2 ag-2: 0.0

Results for CCc1cc(=O)oc2cc(OCc3ccc(C(=O)O)o3)ccc12 ?
D2 PAM-1: 4.4; D2 ag-1: 1.5; D2 antagonist: 24.8; D2 PAM-2: 2.4; D2 ag-2: -1.3

What do the screens show for `Cc1ccc(-c2nc3cc(N)ccc3o2)cc1Br`?
D2 PAM-1: 3.5; D2 ag-1: 1.5; D2 antagonist: -7.8; D2 PAM-2: -7.5; D2 ag-2: -0.1

How did Cn1cnc(S(=O)(=O)N2CCN(c3ccc(Cl)cc3)CC2)c1 do in these assays?
D2 ag-1: -3.3; D2 PAM-2: -2.6

What do the screens show for `CCN1CCN(c2nc(N(C)c3ccccc3)nc(N)c2[N+](=O)[O-])CC1`?
D2 PAM-1: -19.5; D2 ag-1: -1.7; D2 antagonist: 49.5*; D2 PAM-2: -13.6; D2 ag-2: 5.0

Results for O=C(c1cc2nc(-c3cccs3)cc(C(F)(F)F)n2n1)N1CCCc2ccccc21 ?
D2 PAM-1: -3.0; D2 ag-1: -2.1; D2 antagonist: 31.2*; D2 PAM-2: -18.3; D2 ag-2: 0.1

Results for CC(=NO)c1ccc2c(c1)C(=NO)c1ccccc1-2 ?
D2 ag-1: 13.4; D2 PAM-2: 83.5*

How did c1ccc(C2=NN(c3ccccc3)CC2)cc1 do in these assays?
D2 PAM-1: 8.6; D2 ag-1: -3.8; D2 antagonist: 3.7; D2 PAM-2: -13.3; D2 ag-2: -0.4

What do the screens show for `COc1cc(OC)cc(C(=O)OCC(=O)N2CCCC2)c1`?
D2 PAM-1: -12.4; D2 ag-1: -3.3; D2 antagonist: 12.1; D2 PAM-2: 3.2; D2 ag-2: -5.0

What do the screens show for `CCOC(=O)NN1C(=O)c2ccccc2NC1c1ccccn1` (stereo not drawn)?
D2 ag-1: -18.8; D2 antagonist: 37.7*; D2 PAM-2: -10.1; D2 ag-2: 1.1
